# Assay results: the OligoGym collection
# Biological target: ZMAT5
# Experiment: pooled miR-30 sensor sort-seq; sequence = guide strand
# Conditions: shRNA
# Further: reference of the scale not given here.
row,Sequence,sensor-assay potency score (higher = more potent)
1,ATGTCGTACCAGACCTTCTTGG,-1.05
2,TCTCGCTCTGACATGTGGGAAA,-1.37
3,TTGGAGCCAAAGTCGCACTGGC,-0.262
4,TACCAGACCTTCTTGGCCTTGA,0.178
5,AAAATCTGCAGTTGGAGCCAAA,-1.1
6,TACTGGAAGACAGTGGTTCTGA,0.107
7,TGCATCTCGGAACATGTCGTAC,-1.55
8,TTGTTCTGCTCATCCAGCAAGA,-0.992
9,TGTCGTACCAGACCTTCTTGGC,-0.415
10,TCTGACATGTGGGAAAATCTGC,-0.533

# Biological target: ZMYM3
# Experiment: as above
# Conditions: shRNA
row,Sequence,sensor-assay potency score (higher = more potent)
1,TTGACCACAGATCCCATCCTGC,-0.277
2,TTGGACTTCATCTCCACCTTGC,0.519
3,TACACTGGGATTAATGTCCAGA,-0.579
4,TTTGTGACACACTTGAGCGTAG,0.22
5,TTGAGCTCAGCAGCTGAGCAGG,-1.2
6,TTGTCTGTGCTCTCCAAGGTAG,-0.839
7,TTACACAGGGTCTTGCACCAGA,0.022
8,TTGTACAGCAGCACACAGCCTT,-0.282
9,TTGTTCAGTAGACACATCCTCA,0.00931
10,TTCTGTTTGACTTCCTTTGGAC,0.00295
11,TAGAACTTGACAGGGCAGCGGA,-0.668
12,AAACAGGTCACAGTCTTCCAGG,-1.1

# Biological target: ZNF100
# Experiment: as above
# Conditions: shRNA
row,Sequence,sensor-assay potency score (higher = more potent)
1,TTGAATTTGAAAATGTATGAAA,-0.873
2,TTCTCCAGTATAACTTACCTTA,-0.393
3,TTAGTGAGGGCTGAGGACCAGT,-0.895
4,TTTGTAACTGTAAATTGTCATG,-1.22
5,TTTGTTATCATGTTCTTTGTGC,0.633
6,TTCAAAATAAGACTGCACCAGA,0.0757
7,TTAATTTGTTATCATGTTCTTT,-0.0243
8,TTTCCTATACAAACCCTGCTGA,-0.0321
9,TAATTTGTTATCATGTTCTTTG,-0.537
10,TTTCTAGTATGTCTTATCTTAT,-1.12
11,TATTTGTACAATATTTCTCAAG,-1.35

# Biological target: ZNF135
# Experiment: as above
# Conditions: shRNA
row,Sequence,sensor-assay potency score (higher = more potent)
1,TTTCTCATGTGTATGATTGGGT,0.467
2,TAACATAGCACTAATGGGCGTT,0.0821
3,TTCTTCAGAGATGCCTTGCTTT,-0.404
4,TTGCTTTAGAACTGACAGTTTG,-1.45
5,TAGAACTGACAGTTTGACTTTG,-0.0496
6,TCAAACGTCACTTGCTCCGGGT,-0.579
7,TTAGAACTGACAGTTTGACTTT,-0.0207
